From PubChem BioAssay
Most compounds without a hit are left out; they make up all but 3.5% or so of the library.
mHTT CaM bind = disrupts binding of mutant huntingtin to calmodulin; P42858; AlphaScreen His-mHTT/GST-CaM binding, luminescence; inhibition, % at 15 µM; hit rate 3.6% among 190,000
Pf apPOL block = Pf-apPOL DNA polymerase inhibition. inhibition, % at 10 µM. hit rate 0.25% among 210,000. Recombinant Pf-apPOL, molecular beacon fluorescence, 1.5 h
A number is an active result. Rule as the data show it: active = inhibition above about 50%; inactive = the rest.

How did CSc1nnc2c(n1)OC(c1cccs1)Nc1ccccc1-2 (configuration not stated) do in these assays?
mHTT CaM bind: inactive; Pf apPOL block: inactive

How did O=c1[nH]c(-c2ccccc2O)nc2ccccc12 do in these assays?
mHTT CaM bind: inactive; Pf apPOL block: inactive

How did COCCn1cc2c3c(cccc31)CN(C(=O)c1cccc(C(F)(F)F)c1)CC2 do in these assays?
mHTT CaM bind: 70; Pf apPOL block: inactive

How did Cc1nn(-c2cccc(Cl)c2)c2c1C(c1cccc([N+](=O)[O-])c1)C(C#N)=C(N)O2 (configuration not stated) do in these assays?
mHTT CaM bind: inactive; Pf apPOL block: inactive

What do the screens show for `CCN1C(=O)NC(=O)/C(=C/c2cn(CCOc3ccccc3C)c3ccccc23)C1=O`?
mHTT CaM bind: 61; Pf apPOL block: inactive

What do the screens show for `O=C(Nc1ccccc1F)N1CCc2nc(Cc3cccc(F)c3)[nH]c(=O)c2C1`?
mHTT CaM bind: inactive; Pf apPOL block: inactive

Results for O=C(Nc1cccc(C(F)(F)F)c1)c1ncn[nH]1 ?
mHTT CaM bind: inactive; Pf apPOL block: inactive

How did COc1ccc(-c2cc(-c3ccccc3)nc(=O)[nH]2)cc1 do in these assays?
mHTT CaM bind: inactive; Pf apPOL block: inactive

How did CC(Oc1cccc(Cl)c1)C(=O)N1CCN(c2ccc([N+](=O)[O-])cc2)CC1 (configuration not stated) do in these assays?
mHTT CaM bind: inactive; Pf apPOL block: inactive

What do the screens show for `CCCCC1(C)OC(=O)C(=Cc2ccc(N(CC)CC)cc2)C(=O)O1` (configuration not stated)?
mHTT CaM bind: inactive; Pf apPOL block: inactive

What do the screens show for `O=C(C1CCN(c2cc(N3CCOCC3)ncn2)CC1)N1CCC2(CC1)OCCO2`?
mHTT CaM bind: inactive; Pf apPOL block: inactive

How did CCc1nc(N2CCCC2=O)sc1C(=O)N1CCN(c2cc(C)ccc2C)CC1 do in these assays?
mHTT CaM bind: 95; Pf apPOL block: inactive

Results for O=C(NCc1ccc(Cl)cc1)c1ccc2c(c1)NC(=O)c1ccccc1S2 ?
mHTT CaM bind: inactive; Pf apPOL block: inactive

What do the screens show for `CCCCCOc1ccc(NC(=O)CSc2cccc3cccnc23)cc1`?
mHTT CaM bind: 83; Pf apPOL block: inactive

How did CSc1cccc(Nc2c(C(=O)N3CCSCC3)cnc3nc(C)ccc23)c1 do in these assays?
mHTT CaM bind: inactive; Pf apPOL block: inactive

What do the screens show for `O=C(NC1CCCCC1)C1CCN(c2nc3cccnc3s2)CC1`?
mHTT CaM bind: inactive; Pf apPOL block: inactive

Results for CC1C(=O)N2CCCc3cc(NC(=O)COc4ccc5ccccc5c4)cc1c32 (configuration not stated) ?
mHTT CaM bind: 52; Pf apPOL block: inactive

What do the screens show for `Cc1ccc(C(=O)N2CCC(CCNS(=O)(=O)c3cccc(C#N)c3)CC2)cc1`?
mHTT CaM bind: 50.4; Pf apPOL block: inactive

What do the screens show for `CC(C(=O)N1CCC(N2CCc3ccccc32)CC1)c1ccccc1` (configuration not stated)?
mHTT CaM bind: 68.5; Pf apPOL block: inactive

What do the screens show for `COc1cc(/C=C2\NC(=O)NC2=O)ccc1OCc1ccccc1F`?
mHTT CaM bind: inactive; Pf apPOL block: inactive

How did O=C(Nc1cc(Cl)cc(Cl)c1)c1ccc(F)c(S(=O)(=O)NCc2ccccc2)c1 do in these assays?
mHTT CaM bind: inactive; Pf apPOL block: inactive

Results for Cc1ccc(-c2nnc(C)c(N3CCCCC3)n2)cc1 ?
mHTT CaM bind: inactive; Pf apPOL block: inactive

What do the screens show for `CC(C)c1ccc(C(=O)N2CCc3c(c(-c4nc(C5CC5)no4)nn3C)C2)cc1`?
mHTT CaM bind: inactive; Pf apPOL block: inactive

How did Cn1cc(C(=O)NCCc2c[nH]c3ccccc23)c2[nH]c(=O)n(Cc3ccccc3)c(=O)c21 do in these assays?
mHTT CaM bind: 56.4; Pf apPOL block: inactive

What do the screens show for `O=C(c1ccc(F)cc1)N1CCC(CCNS(=O)(=O)c2cccc(Cl)c2)CC1`?
mHTT CaM bind: inactive; Pf apPOL block: inactive

What do the screens show for `Cc1c(C)c(C)c(CC2CCC(=CC=Cc3ccccc3)C2=O)c(C)c1C` (configuration not stated)?
Pf apPOL block: inactive

What do the screens show for `N#Cc1cc2nc3ccccn3c2cc1C#N`?
mHTT CaM bind: inactive

How did CN(C)C=CC=C1CCCC1=O do in these assays?
Pf apPOL block: 89

Results for O=C(Cc1cccc(F)c1)N1CCc2nc[nH]c2C1 ?
mHTT CaM bind: inactive; Pf apPOL block: inactive

How did O=C1OC(c2cccc(F)c2)=N/C1=C\c1ccc(F)cc1 do in these assays?
mHTT CaM bind: inactive; Pf apPOL block: inactive

What do the screens show for `Clc1ccc(-c2csc(Nc3ccccc3)n2)s1`?
Pf apPOL block: inactive

Results for O=C(CSCc1ccccc1)Nc1nnc(-c2ccsc2)o1 ?
mHTT CaM bind: inactive; Pf apPOL block: inactive
